Compounds with a hit are over-represented: about 11% of the library has one in this group of screens.
RGS12 GoLoco inh: inhibitors of human Gai1-RGS12 GoLoco interaction (red fluorophore) | 230,000 compounds, 0.44% hits | P63096 | Potency, µM (titrated, usually from 61.6 µM), without a hit: top-dose activity, negative = inhibition, hits mostly inhibitors | AID 880 | Gai1:RGS12 GoLoco peptide FP, rhodamine, 10 min; active = well fitted inhibition curve with a large enough effect, not every such curve was filed as active; inactive = no such curve, though single readings can be large or run the other way; note: potency is the fitted concentration of half-maximal effect; % is set by controls: 0 for no effect and ±100 for the full control effect; nearly all actives have a fitted effect of over 30% in size
HPGD block: HPGD (human) dehydrogenase inhibition | 150,000 compounds, 4.3% hits | purified HPGD, NADH fluorescence kinetic, PGE2 substrate | AID 894 | Potency, µM, for inactives: top-dose activity change, negative = inhibition, actives largely listed as inhibitors | P15428; note: potency is the fitted concentration of half-maximal effect; % is set by controls: 0 for no effect and ±100 for the full control effect
Target sequence (P15428 whole entry, looked up): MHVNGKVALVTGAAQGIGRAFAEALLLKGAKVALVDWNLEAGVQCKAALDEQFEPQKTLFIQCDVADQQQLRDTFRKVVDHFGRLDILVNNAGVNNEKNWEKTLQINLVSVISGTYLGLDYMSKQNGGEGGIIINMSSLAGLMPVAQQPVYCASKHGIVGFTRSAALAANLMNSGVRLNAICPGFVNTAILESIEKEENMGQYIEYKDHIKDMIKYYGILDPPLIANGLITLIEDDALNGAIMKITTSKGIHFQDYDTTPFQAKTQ
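NADH formation kinetics: reaction with 30 uM PGE2 and 1 mM NAD+ (final), 20 nM enzyme, Tris-HCl pH 8 with Tween 20, after 15 min compound preincubation at room temperature. Fluorescence change, last versus first of five reads.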
HTT ATP protect: protects HTT-Q103 PC12 cells, measured by ATP; AID 1471; Potency, µM (top dose mostly 56.4 µM), inactives show cytoprotection (ATP increase), actives largely listed as activators; PC12 HTT-Q103 induced, cytoprotection, ATP luminescence, 40 h; 230,000 compounds, 0.14% hits; active = well fitted curve in the direction sought with a large enough effect; inconclusive = small, poorly fitted or top-dose-only effect, or another doubt; inactive = no such curve, though single readings can be large; an effect the other way counts as inactive or inconclusive; note: potency is the fitted concentration of half-maximal effect; % of control where 0% means no effect; nearly all actives have a fitted effect of over 45% in size
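Quantitative HTS on tebufenozide-induced (100 nM) PC12 cells expressing HTTQ103 exon 1–GFP; compounds tested as a concentration series; survival measured via cellular ATP.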
HTT aggregate: reduces HttQ103-GFP aggregates in PC12 cells | PC12 HttQ103-GFP aggregates, Acumen cytometry, 40 h | Potency, µM (doses to about 46.1 µM), inactives show top-dose activity change, negative = inhibition, actives largely listed as inhibitors | 220,000 compounds, 1.1% hits | AID 1688; active = well fitted curve in the direction sought with a large enough effect; inconclusive = small, poorly fitted or top-dose-only effect, or another doubt; inactive = no such curve, though single readings can be large; an effect the other way counts as inactive or inconclusive; note: potency is the fitted concentration of half-maximal effect; % is set by controls: 0 for no effect and ±100 for the full control effect; nearly all actives have a fitted effect of over 60% in size
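PC12/HTTQ103-GFP, ecdysone-inducible; teb 100 nM; cpd qHTS titration; GFP aggregates read on laser cytometer, Ex 488/Em 500-530 nm.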
ALDH1A1 inh: ALDH1A1 (human) enzyme inhibition. Purified ALDH1A1, NADH fluorescence, propionaldehyde substrate. 220,000 compounds, 7.3% hits. P00352. Potency, µM (series often up to 75.3 µM), without a hit: top-dose activity, negative = inhibition, most hits filed as inhibitors;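 note: potency is the fitted concentration of half-maximal effect; plate controls were no enzyme wells and a reference inhibitor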
Target sequence (P00352 whole entry, looked up): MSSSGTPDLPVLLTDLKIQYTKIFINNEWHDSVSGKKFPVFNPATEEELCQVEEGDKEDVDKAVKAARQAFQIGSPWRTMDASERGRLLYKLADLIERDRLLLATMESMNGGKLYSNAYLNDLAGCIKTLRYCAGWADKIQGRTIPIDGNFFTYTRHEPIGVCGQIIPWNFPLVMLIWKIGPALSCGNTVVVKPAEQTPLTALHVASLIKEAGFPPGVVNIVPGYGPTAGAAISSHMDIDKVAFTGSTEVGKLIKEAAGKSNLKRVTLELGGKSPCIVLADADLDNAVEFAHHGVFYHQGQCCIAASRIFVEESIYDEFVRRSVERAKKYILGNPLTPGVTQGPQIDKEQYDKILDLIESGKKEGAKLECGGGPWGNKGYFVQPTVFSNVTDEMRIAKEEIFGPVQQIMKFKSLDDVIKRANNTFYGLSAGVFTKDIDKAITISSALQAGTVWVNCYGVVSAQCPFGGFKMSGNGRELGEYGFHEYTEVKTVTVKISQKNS
PNC assembly inh: inhibitors of perinucleolar compartment assembly; PC3M PTB-GFP, PNC prevalence imaging, 16 h; hits give low values; activity change (PNC), negative = inhibition, % at 10 µM; 140,000 compounds, 3.1% hits; AID 2417;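 active = readout at or below -70, meaning at least 70% loss of cells showing the perinucleolar compartment, a nuclear body marking cancer cells; inconclusive = readout between -30 and a set limit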;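 note: plate controls were DMSO wells for no effect and camptothecin positive control wells for full effect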
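Compounds are pinned in duplicate onto adhered PC3M cells stably expressing GFP-tagged PTB and incubated 16 h at 37 C. Cells are then fixed, nuclei stained with Hoechst, and PNC-positive cells counted.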
* hit, by the source's call; ? = inconclusive; · = no result given; [ ] = dose if it differs, or a comment. Unless noted, calls come from the whole dose curve; as a rule, active = well fitted inhibition curve with a large enough effect (not every such curve was filed as active); inconclusive = small, poorly fitted or top-dose-only effect, or another doubt; inactive = no such curve, though single readings can be large or run the other way.

SMILES	RGS12 GoLoco inh	HPGD block	HTT ATP protect	HTT aggregate	ALDH1A1 inh	PNC assembly inh
Cc1ccc(Cn2c(O)c(N=NC(=S)Nc3ccccc3F)c3ccccc32)cc1	4%	·	-20%	-24%	11µM*	·
CCn1c(SCC(=O)Nc2ccc(C(C)=O)cc2)nc2ccccc21	11%	-23%	-18%	?	-2%	-29
CCN(CC)C(=O)c1cc2cc([N+](=O)[O-])ccc2s1	4%	28µM*	-27%	-4%	-5%	-10
COc1ccccc1/C=C/C=N/n1c(-c2ccccc2)n[nH]c1=S	9%	·	-3%[10 µM]	16%[9.22 µM]	28µM*	·
COC(=O)c1cc(OC)c(OC)cc1NC(=S)Nc1cccc(Cl)c1	8%	-16%	5%	13%	?	20
O=C(O)CC1S/C(=N/N=C/c2ccc(-c3ccccc3[N+](=O)[O-])o2)NC1=O (stereo not given)	-22%	16µM*	-28%	2%	8.9µM*	13
C/C(=N\NC(=O)c1ccc(COc2ccccc2)cc1)c1ccncc1	5%	·	-19%	1%	25µM*	·
CN(C)CCCN(C(=O)c1ccc2c(c1)CCCC2)c1nc2ccc(Cl)cc2s1	2%	-17%	-10%[10 µM]	-23%	14µM*	28
COc1ccc(NC(=O)C2CCN(C(=O)c3ccc(OC)cc3)CC2)cc1	6%	-10%	-8%	10%	-4%	28
Cn1cc2c(=O)n(/N=C/c3ccccc3)cnc2n1	12%	-2%	-8%[10 µM]	6%	-6%	-82*
CCOC(=O)c1sc2nc(Cc3ccc(Cl)cc3)[nH]c(=S)c2c1C	14%	·	13%	3%	14%	·
Cc1nn(Cc2ccccc2)c(Cl)c1C(=O)OC(C)C#N (stereo not given)	-2%	·	-45%	-5%	22µM*	·
CCn1c2ccccc2c2nnc(SCC(=O)NCCOC)nc21	-2%	16µM*	-15%[10 µM]	5%	-3%	15
N#CC1=C2N=C(N)c3c(sc4c3CCCCC4)N2C2=C(C(=O)CCC2)C1c1ccccc1 (stereo not given)	12%	-10%	-45%	-18%	5µM*	17
COc1cc(/C=C(\C#N)C(=O)NCC2CCCO2)c([N+](=O)[O-])cc1OC (stereo not given)	-30%	28µM*	-20%[10 µM]	?	?	-1
CCC(=O)Nc1ccc(C(=O)c2ccccc2)cc1	7%	14µM*	-18%	0%[9.22 µM]	?	-17
COC(=O)c1cn(C)c2ccc(S(=O)(=O)N3CCCC3)cc2c1=O	-8%	8.9µM*	-33%	-8%	?	-109*
CCCc1c(C(=O)Nc2ccc(C(F)(F)F)cc2)cnn1-c1ccccc1	-126%	·	-3%[10 µM]	2%[9.22 µM]	·	·
CCC(=O)c1ccc(OCc2ccc(C(=O)OC)o2)c(OC)c1	-1%	22µM*	-1%	16%[9.22 µM]	?	?
CC(C)(C)c1ccc(C2CC2C(=O)N/N=C\c2ccc[nH]2)cc1 (stereo not given)	12%	·	-68%[10 µM]	2.5µM*	1%	·
CCCCCC1C/C(=N\O)C=C(C)C1C(=O)OC (stereo not given)	1%	·	11%[10 µM]	13%[9.22 µM]	·	·
CC(C)C[C@H](N)CSSC[C@@H](N)CC(C)C	-6%	-3%	-26%[1.9 µM]	·	2%	·
CC(C)[C@@H](CC(=O)N[C@@H]1CCCC[C@H]1C(=O)N[C@H](CC(=O)N[C@@H](CCC(=O)O)CC(=O)O)Cc1c[nH]c2ccccc12)NC(=O)C[C@H](Cc1c[nH]c2ccccc12)NC(=O)[C@@H]1CNCC[C@H]1N	1%	-5%	-10%[1.9 µM]	·	-4%	·
CCN1C(=O)[C@H]2[C@H]3[C@H](O)[C@H](O)C/C(=N/NC(=O)OCc4ccc(OC)cc4)[C@H]3CC[C@@H]2C1=O	·	·	-7%[10 µM]	·	5%[13.5 µM]	·
Cc1ccc(NC(=O)C2(c3ccccc3)CCOCC2)c([N+](=O)[O-])c1	9%	-4%	7%[0.074 µM]	2%	6%	10
SMILES	RGS12 GoLoco inh	HPGD block	HTT ATP protect	HTT aggregate	ALDH1A1 inh	PNC assembly inh
Cc1cccn2c(CNC3CCCc4ccccc43)c(C(=O)N3CCCCC3)nc12 (stereo not given)	29%	·	-5%[10 µM]	0%[9.22 µM]	20µM*	·
Fc1ccc(/C=N/NC(=S)Nc2cccnc2)cc1F	4%	·	-30%	-9%	?	·
CCN(Cc1ccccc1)c1ccc(/C=N/NS(=O)(=O)c2cccc([N+](=O)[O-])c2)cc1	21%	-19%	·	26%	6.3µM*	-24
CC1CCC(O)C/C1=C\C=C1/CCCC2(C)C1CCC2C(C)/C=C/C(C)C(C)C (stereo not given)	·	·	-13%	-18%	·	·
S=C(Nc1ccc2cn[nH]c2c1)Nc1ccc(Cl)cc1Cl	13%	·	-2%	4%	13µM*	·
CCCCCCC(=O)N(O)C1CC(=O)N(c2ccc(Br)cc2)C1=O (stereo not given)	39%	7.1µM*	-81%	25%	0.56µM*	?
CCCc1cc(C(=O)OC)c(NC(=O)CCCC(=O)O)s1	5%	·	-10%	-9%[9.22 µM]	8%	·
NC(=S)c1ccc[n+]([C@@H]2O[C@@H](COP(=O)([O-])OP(=O)(O)OC[C@@H]3O[C@@H](n4cnc5c(N)ncnc54)[C@@H](OP(=O)(O)O)[C@H]3O)[C@@H](O)[C@H]2O)c1	·	·	6%[1.9 µM]	·	·	·
Fc1ccccc1CSc1nc2ccccc2[nH]1	4%	20µM*	-17%[10 µM]	12%	13µM*	?
COc1ccc(NS(=O)(=O)c2cccs2)c(OC)c1	7%	-5%	-10%	-1%	-10%	65
Cc1ccc(NCCC(=O)c2cccs2)cc1Cl	5%	-7%	18%[10 µM]	-7%	2.5µM*	13
COc1ccc(-c2cc(C(=O)N3CC4(C)CC3CC(C)(C)C4)no2)cc1OC (stereo not given)	2%	-25%	-81%	-12%	-15%	13
CC1CCC/C(=N/NC(=O)c2ccccc2-n2cccc2)C1 (stereo not given)	6%	4%	·	4%	?	-109*
CN1CCN(c2ncncc2-c2ccccc2Cl)CC1	-11%	·	15%	·	2%	·
CCOc1ccc2nc(NC(=O)c3cnc(C)cn3)sc2c1	6%	-6%	-18%[10 µM]	-31%	8%	22
Cc1nn2cc(-c3ccccc3)nc2[nH]c1=O	·	·	-4%	-15%	3%	?
COc1ccc(CCn2c(-c3ccc(Cl)cc3)n[nH]c2=S)cc1OC	2%	·	·	-4%	?	·
O=C(O)c1ccccc1-c1ccc(C(F)(F)F)cc1	·	·	?	17%	·	·
Brc1ccc(-c2nnc(-c3ccccc3Br)o2)cc1	0%	?	-93%	-29%	?	20
NCCCNCCCCNCCCNC(=O)CCc1ccc(O)cc1	14%[14.2 µM]	-12%	-13%[10 µM]	·	1%[13.5 µM]	·

From PubChem
